Laboratory results: PubChem BioAssay (NCI)
This is part of a sample that, as a whole, favours compounds with a hit. Of some 83,000 tested, about 20% had one in any assay.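 Assay: single dose, 48 h. Readout: percent growth (0 = no net growth; negative = cell death). Active: <10.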 A number with no mark means an inactive call. Active and inactive are the calls of the source.

Experiments:
Experiment in all cases: NCI-60 one-dose screen, 48 h (100 = growth as untreated, 0 = no growth, -100 = all killed)
Conditions in all cases: 10 µM unless noted
HCT-15 colon = test system: HCT-15 colon
SNB-75 CNS = test system: SNB-75 CNS
SNB-19 CNS = test system: SNB-19 CNS
U251 CNS = test system: U251 CNS
PC-3 prostate = test system: PC-3 prostate
SK-MEL-5 melanoma = test system: SK-MEL-5 melanoma
UACC-62 melanoma = test system: UACC-62 melanoma
LOX IMVI melanoma = test system: LOX IMVI melanoma
SK-MEL-28 melanoma = test system: SK-MEL-28 melanoma

| Compound | growth (HCT-15 colon) | growth (SNB-75 CNS) | growth (SNB-19 CNS) | growth (U251 CNS) | growth (PC-3 prostate) | growth (SK-MEL-5 melanoma) | growth (UACC-62 melanoma) | growth (LOX IMVI melanoma) | growth (SK-MEL-28 melanoma) |
| --- | --- | --- | --- | --- | --- | --- | --- | --- | --- |
| COc1c(OCCCN2CCOCC2)ccc2c3n(c(=NC(=O)c4cnc(N)nc4)nc12)CCN3 | 14.9% | -19.2% (active) | 10.8% | 10.1% | 12% | -48.7% (active) | -48.9% (active) | -41.9% (active) | -7.18% (active) |
| Cc1cc(Nc2cc(N3CCN(C)CC3)nc(Sc3ccc(NC(=O)C4CC4)cc3)n2)n[nH]1 | 40.2% | 0.133% (active) | 46.8% | 30% | 35.2% | 9.58% (active) | 13% | -69.2% (active) | 34.4% |
| COc1cc2c(Oc3ccc4[nH]c(C)cc4c3F)ncnc2cc1OCCCN1CCCC1 | 99.4% | 50.9% | 88.2% | 63.2% | 103% | 104% | 103% | 85.8% | 95.8% |
| Cc1csc(-c2nnc(Nc3ccc(Oc4ncccc4-c4ccnc(N)n4)cc3)c3ccccc23)c1 | 37.6% | 61.9% | 43.3% | 37.7% | 59.9% | 54.1% | 21.1% | 25.7% | 18.9% |
| NC1(C(=O)N[C@@H](CCO)c2ccc(Cl)cc2)CCN(c2ncnc3[nH]ccc23)CC1 | 58.1% | -46.8% (active) | 43.5% | 34.6% | 49.8% | 70.5% | -15.6% (active) | 40.3% | – |
| COC(=O)[C@H](C)NC(=O)[C@@H](OC)[C@@H]1Cc2cc3cc(OC4CC(OC5CC(O)C(O)C(C)O5)C(O)C(C)O4)c(C)c(O)c3c(O)c2C(=O)[C@H]1OC1CC(OC2CC(OC3CC(C)(O)C(O)C(C)O3)C(O)C(C)O2)C(O)C(C)O1 (stereo not given in full) | 19.3% | -63.8% (active) | 8.48% (active) | 7.45% (active) | 8.21% (active) | -67.4% (active) | -52.8% (active) | -27.4% (active) | -37.7% (active) |
| CC(=O)Oc1ccccc1C(=O)N=C1[Se]CCN1C(=O)c1ccccc1OC(C)=O | -36.1% (active) | -65.2% (active) | -48.8% (active) | -63.6% (active) | -49.7% (active) | -57.6% (active) | -57.8% (active) | -49% (active) | -27.9% (active) |
| O=C(Cn1ccc2ccccc21)Nc1ccc(-c2nc3ccccc3s2)cc1 | 110% | 93.8% | 98.6% | 97.6% | 98% | 98.6% | 95% | 91.3% | 114% |
| Cc1cc(Nc2cc(N3CCN(C)CC3)nc(/C=C/c3ccccc3)n2)n[nH]1 | 13.4% | -97.1% (active) | 14% | -29.9% (active) | 16.5% | -88.7% (active) | -69.9% (active) | -92.6% (active) | -65.4% (active) |
| C=C1CC[C@@H]2[C@](C)(COC(C)=O)[C@H](OC(C)=O)CC[C@@]2(C)[C@@H]1C/C=C1/C(=O)OC[C@H]1OC(C)=O | -23% (active) | 44.9% | 83% | 54% | 88.5% | 56.2% | 29.7% | -74.4% (active) | 37.8% |
| CC(=Nc1ccccc1)C1=C(O)C(Cc2ccc(O)cc2)NC1=O (stereo not given) | 12.1% | 15.2% | 34% | 12.8% | 15.7% | -44% (active) | 28.6% | 19.2% | 40% |
| O=CC(OC(=O)c1ccccc1)C(OC(=O)c1ccccc1)C(COC(c1ccccc1)(c1ccccc1)c1ccccc1)OC(=O)c1ccccc1 (stereo not given) | 48.8% | 94% | 78.8% | – | 3.19% (active) | 70.3% | 63.4% | 13.8% | – |
| C=CCCCOC1[C@H](OCc2ccccc2)C(OCc2ccccc2)C(OC)O[C@@H]1CNC(=O)c1cccc(I)c1 (stereo not given in full) | 24.9% | 54.4% | 49.9% | 25.4% | 25% | -6.8% (active) | 30.9% | 11.4% | 70.5% |
| C=CCN1C(=O)c2cccc3c(-c4ccc5c(c4)ncn5C4CCCCC4)ccc(c23)C1=O | 44.9% | 50.2% | 76.1% | 52% | 22.8% | -27.8% (active) | 44% | 50.3% | 76.7% |
| COC(=O)[C@]12CC[C@@H](C)[C@H](C)[C@@H]1C1=CC[C@@H]3[C@@]4(C)C(C=O)=C[C@@](C)(COS(C)(=O)=O)C4=CC[C@@]3(C)[C@]1(C)CC2 | -80.5% (active) | -25.1% (active) | -5.33% (active) | -93.6% (active) | -19.9% (active) | -98.2% (active) | -73.4% (active) | -98.7% (active) | -72.3% (active) |
| Cc1cc(N(CCNc2ccnc3cc(Cl)ccc23)Cc2ccc3c(c2)OCO3)nc(N2CCN(C)CC2)n1 | 0.627% (active) | 32.4% | 29.4% | -22.1% (active) | 48.2% | -96.1% (active) | 33.7% | -71.8% (active) | -65.7% (active) |
| CNC(=O)c1ccc(Nc2ncc(C(F)(F)F)c(NCc3nccnc3N(C)S(C)(=O)=O)n2)cc1 | 1.88% (active) | -44.7% (active) | 7.45% (active) | 1.49% (active) | 10.5% | -49.5% (active) | -70% (active) | 0.319% (active) | – |
| CCc1nc(C(N)=O)c(Nc2ccc(N3CCC(N4CCN(C)CC4)CC3)c(OC)c2)nc1NC1CCOCC1 | 25% | -45.3% (active) | 29.8% | 32% | 36.3% | 66.4% | 25.3% | -84.9% (active) | – |
| Ic1ccccc1-c1ccccc1 | 112% | 95.3% | 101% | – | 99.9% | 111% | 100% | 103% | 113% |
| COc1cc(Nc2ncc(F)c(Nc3ccc4c(n3)N(COP(=O)(O)O)C(=O)C(C)(C)O4)n2)cc(OC)c1OC | 21.4% | -95.5% (active) | 31.4% | 29.5% | 33.5% | 43.8% | 18.8% | -69% (active) | 45.6% |
| CC(C)[C@@H](C)/C=C/[C@@H](C)[C@H]1CCC2=C3C=CC4=CC(=O)CC[C@]4(C)[C@H]3CC[C@@]21C | 99.7% | 96.7% | 100% | 88.7% | 62.8% | 89.5% | 94.9% | 101% | 113% |
| C/C(=C(/c1ccc(Cl)cc1)c1ccc(OCCN2CCCCC2)cc1)c1ccccc1 | 24.8% | 90.7% | 86.7% | 66.5% | 66.8% | 62% | 64.9% | 59.9% | 91.5% |
| CC(=O)NCC(=O)N1[C@@H]2CC[C@H]1c1ccc(Nc3ncc(C(F)(F)F)c(NC4CCC4)n3)cc12 | 26.8% [2.5 µM] | 19.7% [2.5 µM] | 73.9% [2.5 µM] | 56.2% [2.5 µM] | 57.2% [2.5 µM] | 58.1% [2.5 µM] | 56.3% [2.5 µM] | 22% [2.5 µM] | 70.8% [2.5 µM] |
| C[C@H](NC(=O)c1c(N)nn2cccnc12)c1cc2cccc(C#Cc3cnn(C)c3)c2c(=O)n1-c1ccccc1 | 10.6% | -6.15% (active) | 39.3% | 16.7% | 18.9% | 44% | 15.6% | 7.86% (active) | 45.5% |
| CCN(CC)CCNC(=O)c1c(C)[nH]c(/C=C2\C(=O)Nc3ccc(F)cc32)c1C | 11% | 18.2% | 9.51% (active) | -79.3% (active) | 21.6% | -98% (active) | -63.6% (active) | -81.9% (active) | -69.1% (active) |
| CCS(=O)(=O)N1CCN(c2ccc(Nc3ncc(C(N)=O)c(NC4CC4)n3)cc2)CC1 | 58.2% | 88% | 105% | 93.4% | 92.4% | 66.8% | 101% | 73.7% | 83.3% |
| Cc1cc(Oc2ccccc2)ccc1Nc1ncnc2ccc(-c3cnc(Cl)c(NS(C)(=O)=O)c3)cc12 | 21.6% | 0.0921% (active) | 32.4% | 29.4% | 25.3% | -25.3% (active) | 10.5% | – | 7.7% (active) |
| C[C@@H](C[C@H](CCO)c1cc(C(F)(F)F)cc(C(F)(F)F)c1)c1ccc2ccccc2c1 | 76.7% | 88.5% | 107% | 91.5% | 83% | 105% | 90.4% | 87.3% | 86.7% |
